Assay outcomes (PubChem BioAssay)
ERG-DNA inh: qHTS for Small Molecule Inhibitors of the ERG Ets/DNA interaction; Transcriptional regulator ERG (Homo sapiens), P11308; fluorescence polarization, His-ERG Ets domain / labelled DNA; Potency, µM (series often up to 76.9 µM), without a hit: at the highest dose FP activity, negative = inhibition, actives largely listed as inhibitors; hit rate 0.028% among 370,000; AID 624246, 2012; active = well fitted inhibition curve with a large enough effect in the polarisation, with a control signal flat; inconclusive = small, poorly fitted or top-dose-only effect, or effect the other way, or a change in a side signal; inactive = no such curve, though single readings can be large or run the other way; the % refers to the polarisation;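 also: polarization taken with two DNA probes labelled with fluorescein and Texas red; % of control where 0% means no effect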
Target sequence (P11308 whole entry, looked up, the tested form may be a part): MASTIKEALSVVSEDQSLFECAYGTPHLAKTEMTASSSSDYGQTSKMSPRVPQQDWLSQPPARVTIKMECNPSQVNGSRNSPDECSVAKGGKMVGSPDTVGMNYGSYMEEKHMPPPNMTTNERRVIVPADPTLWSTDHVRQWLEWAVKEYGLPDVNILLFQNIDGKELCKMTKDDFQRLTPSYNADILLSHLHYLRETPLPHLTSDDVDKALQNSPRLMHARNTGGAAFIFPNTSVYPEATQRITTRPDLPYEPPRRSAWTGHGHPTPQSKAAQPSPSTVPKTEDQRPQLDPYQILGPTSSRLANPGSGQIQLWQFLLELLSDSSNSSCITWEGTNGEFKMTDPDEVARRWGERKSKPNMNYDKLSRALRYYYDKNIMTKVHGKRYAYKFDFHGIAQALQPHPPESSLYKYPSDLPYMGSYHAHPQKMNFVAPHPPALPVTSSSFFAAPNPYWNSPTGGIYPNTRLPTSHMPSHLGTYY
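His-tagged ERG Ets domain (1 uM in the protein solution; 300mM KCl, 50mM Tris-HCl, 1mM EDTA, 1mM DTT, pH 7.5) received compound, then a probe mix of 5 nM fluorescein-DNA and 100nM Texas-615-DNA. Fluorescence polarization was read for both dyes.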
BRCA1 expr up: qHTS Assay to Identify Small Molecule Activators of BRCA1 Expression | Potency, µM (series often up to 46.1 µM), without a hit: at the highest dose activation, most hits filed as activators | hit rate 1.1% among 380,000 | MCF7-BRCA1-FFLuc reporter, luminescence, 48 h; response scale: scaled: vehicle 0%, 10 µM genistein 100%; also: nearly all actives have a fitted effect of over 80% in size
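MCF7-BRCA1-FFLuc, 2000 cells/well; 2 h attach, 37 °C/5% CO2; compound 48 h; luciferase substrate 15 min; luminescence end-point. Norm. to genistein 10 microM max activation and DMSO; concentration-response curves fitted.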
Mito fusion yeast: qHTS Assay for Small Molecule Inhibitors of Mitochondrial Division or Activators of Mitochondrial Fusion | S. cerevisiae fusion-defective mutant growth rescue, CellTiterGlo 48 h | Potency, µM (highest dose often 46.1 µM), inactives show at the top dose growth rescue (activation), usual class: activators | hit rate 0.23% among 320,000; also: % of control where 0% means no effect; nearly all actives have a fitted effect of over 45% in size
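Yeast fusion mutant, YPEG (non-fermentable carbon), compound, 48 h at 37C non-permissive; CellTiterGlo added, 10 min RT, luminescence read. Rescued growth = division inhibition.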
B2AR arrestin: qHTS assay of beta-arrestin-biased ligands of beta2-adrenergic receptor; beta-arrestin recruitment to beta2AR, cell-based reporter; Potency, µM (series often up to 46.1 µM), inactives show at the top dose activation, most hits filed as activators; hit rate 0.02% among 330,000; AID 492947, 2010;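 also: 0% = DMSO controls and full agonism = EC100 isoproterenol or metaproterenol; nearly all actives have a fitted effect of over 65% in size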
Active calls of the source: *; ? = inconclusive; . = not tested or not shown. The list is not random: actives were taken first. Their share in the collection is about 1.2%. Unless noted, calls follow the shape of the dose curve; as a rule, active = well fitted curve in the direction sought with a large enough effect; inconclusive = small, poorly fitted or top-dose-only effect, or another doubt; inactive = no such curve, though single readings can be large; an effect the other way counts as inactive or inconclusive. Potency is read from the fitted curve at half-maximal effect.

SMILES	ERG-DNA inh	BRCA1 expr up	Mito fusion yeast	B2AR arrestin
O=C(Nc1ccc2c(c1)OCCO2)c1ccccc1F	-3.8%	3.2%	-2.0%	0.2%
COc1ccc(Cc2nc3ccc(C(=O)N(C)Cc4nccn4C)cc3o2)cc1	.	6.4%	.	.
CC(C)c1ccc(C(=O)Nc2cc(-c3ccccc3F)nn2-c2ccccc2)cc1	-1.9%	0.0%	.	.
N/C(=N\OC(=O)C1CCCCC1)c1ccncc1	-7.3%	32.5%	-0.5%	-0.7%
Fc1ccccc1CSc1nnc(-c2cccnc2)o1	15.7%	7.08µM*	-3.7%	-0.1%
CN1CCN(C(=O)c2cc(-c3cccc(Cl)c3)on2)CC1	2.7%	?	-3.3%	0.2%
Cc1ccc(OCCSc2nc(N)cc(N)n2)cc1	1.4%	?	?	0.1%
Cc1ccc(NC(=O)C2CCCN2S(=O)(=O)c2ccc3c(c2)CCCC(=O)N3)cc1C (stereo not drawn)	1.7%	-9.5%	.	.
CC(=O)Nc1cc(NC(C)=O)c(N=Nc2ccccc2)cc1C	-3.3%	3.55µM*	2.8%	-0.6%
CSc1ccccc1OCc1cc(C(=O)N2CCSCC2)no1	4.1%	4.47µM*	-1.3%	-0.7%
CC(=O)N1N=C(c2ccc(C)cc2)CC1c1ccco1 (stereo not drawn)	2.0%	12.6µM*	8.2%	-0.7%
CCOC(=O)C1=C(C)NC(C)=C(C(=O)OCC)C1c1c(F)c(F)c(F)c(F)c1F	.	.	2.31µM*	.
COc1ccc(-c2coc3cc(O)ccc3c2=O)cc1	6.5%	?	.	.
COc1ccc(CCCc2nnc(SCC(=O)Nc3cc(F)ccc3C)o2)cc1	-1.9%	.	.	.
COc1cc(/C=N/n2c(C)n[nH]c2=S)ccc1OCc1ccc(F)cc1	-0.5%	5.62µM*	-0.8%	-1.2%
O=C(Nc1ccc2c(c1)OCO2)c1cccc(Cl)c1	0.7%	11.2µM*	5.0%	0.0%
CN(C)/C=C/C(=O)c1ccc(-c2ccc(Cl)cc2Cl)o1	2.6%	11.2µM*	-1.7%	0.0%
FC(F)(F)c1cc(-c2ccccc2)nc(N2CCCCCC2)n1	-2.0%	-1.9%	-8.1%	4.5%
Cc1cc(C(=O)O/N=C(\N)c2ccc(C(C)(C)C)cc2)no1	-11.6%	2.51µM*	-6.1%	0.3%
COc1cc2c(cc1OC)C(C)N(C(=O)c1cc3c(s1)-c1c(C)cccc1OC3)CC2 (stereo not drawn)	-12.7%	-3.3%	25.1µM*	-0.7%
CCOC(=O)Cc1csc(NC(=O)c2cnc3sc(C)cn3c2=O)n1	-2.2%	11.2µM*	0.2%	0.1%
Cc1ccc(CN2C(=O)c3ccccc3CC2(C)C(=O)NC2CCCCC2)cc1 (stereo not drawn)	1.5%	.	.	.
Oc1ccc(/C=N/N2CCN(c3ccccn3)CC2)cc1	5.5%	64.1%	1.0%	-0.7%
Cc1nc2ccc(NC(=O)Cc3cccs3)cc2s1	-2.7%	3.55µM*	-11.1%	-1.1%
c1ccc(-c2noc(-c3cccc4ccccc34)n2)nc1	-7.2%	-15.2%	10.3%	-0.1%
SMILES	ERG-DNA inh	BRCA1 expr up	Mito fusion yeast	B2AR arrestin
CCOc1ccc(C2C=C(c3ccccc3)Nc3nnnn32)cc1 (stereo not drawn)	-4.8%	7.08µM*	-1.3%	-0.9%
Cc1ccc(CCNC(=O)CCCn2c(=O)c3cccn3c3ccc(F)cc32)cc1	1.7%	.	.	.
O=C(NC1CC1)c1c(O)c2ccccc2[nH]c1=O	-2.5%	28.1%	-11.6%	-0.2%
CC(C)Oc1cccc(C(=O)NC(=S)Nc2cccnc2)c1	-1.0%	-6.5%	-19.5%	-0.4%
COc1ccc(S(=O)(=O)N(CC(=O)N(C)Cc2ccccc2)c2ccc(Cl)cc2)cc1	4.4%	0.0%	.	.
COc1ccc(C(=S)NC2CCCCC2)cc1	-8.5%	?	-1.8%	0.5%
CCc1ccc(CN(Cc2ccco2)c2cnc(S(C)(=O)=O)nc2C(=O)Nc2ccc(C)c(Cl)c2)cc1	0.0%	.	.	.
Cc1ccc(CNC(=O)c2ccc(N3CCCC3)c(NC(=O)Nc3ccc(C)cc3)c2)cc1	0.0%	.	.	.
O=C(Nc1ccc(-c2cnco2)cc1)c1ccc(F)cc1F	12.3%	5.01µM*	-1.6%	0.2%
Cc1ccc(NC(=O)CSCC(=O)NCc2ccco2)cc1	17.4%	1.1%	-2.7%	-0.2%
Cc1ccccc1NC(=O)c1cc(=O)c2ccccc2o1	-3.4%	45.1%	1.4%	0.3%
